Screens as filed in PubChem.
Only some compounds are listed: those with a hit (about 7.3% of all), similar ones and a draw of the others.
VACV Venus inh – qHTS for Stage-Specific Inhibitors of Vaccinia Orthopoxvirus: Venus Reporter Primary qHTS; AID 720580, 2013; 330,000 compounds, 0.46% hits; Potency, µM (highest dose often 36.5 µM), for inactives: at the highest dose activity change, negative = inhibition, usual class: inhibitors; Vaccinia virus Venus reporter expression, fluorescence; calls by dose curve; tested in A549 cells; further: potency means the concentration at half of the fitted maximal effect; nearly all actives have a fitted effect of over 30% in size
HCMV antiviral – qHTS Assay for inhibitors of the human cytomegalovirus (HCMV) | activity change, negative = inhibition, % at 57.5 µM | HFF cells, HCMV-luciferase reporter, 72 h; hits give low values | AID 1259415, 2018 | 410,000 compounds, 4.5% hits; in the data active means activity change below about -60%; inconclusive means no clear call, values can overlap the other calls; inactive means above about -39%
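Inhibition of viral replication was scored as loss of reporter luminescence in HFFs infected with HCMV-luciferase (MOI 1 PFU/cell) for 72 h; compounds tested at 2 doses, normalized to buffer and Salinomycin controls.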
HCV inhibitor – qHTS Assay for Inhibitors of Hepatitis C Virus (HCV); Huh7.5.1 HCVcc-Cre infection, luciferase reporter, 44 h; Potency, µM (doses to about 41.8 µM), for inactives: top-dose activity change, negative = inhibition, hits mostly inhibitors; 340,000 compounds, 3.4% hits; AID 651820, 2012; active means well fitted inhibition curve with a large enough effect; inconclusive means small, poorly fitted or top-dose-only effect, or another doubt; inactive means no such curve, though single readings can be large or run the other way; further: potency means the concentration at half of the fitted maximal effect
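Cells seeded at 1,000/well and cultured 4 h, then compounds added followed by HCVcc-Cre virus (~0.5 moi). After 44 h further culture, luciferase substrate was added, plates held 15 min at room temperature, and luminescence read for 15 sec.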
FMDV antiviral – High Throughput Screening for Foot and Mouth Disease Virus Antivirals | AID 1159524, 2015 | Potency, µM (series often up to 57.9 µM), without a hit: at the highest dose activity change, negative = inhibition, actives largely listed as inhibitors | FMDV antiviral cell-based qHTS | 410,000 compounds, 1.2% hits; calls by dose curve; tested in HEK293T cells; further: read-out not given here; potency means the concentration at half of the fitted maximal effect; nearly all actives have a fitted effect of over 45% in size
Vaccinia mCherry – qHTS for Stage-Specific Inhibitors of Vaccinia Orthopoxvirus: mCherry Reporter Primary qHTS | Vaccinia virus mCherry reporter infection, fluorescence | Potency, µM (highest dose often 36.5 µM), for inactives: at the highest dose activity change, negative = inhibition, actives largely listed as inhibitors | 310,000 compounds, 0.63% hits | AID 720579, 2013; calls by dose curve; tested in A549 cells; further: potency means the concentration at half of the fitted maximal effect; nearly all actives have a fitted effect of over 35% in size
The depositor's hits bear a star; i = inactive; ? = inconclusive; . = no result shown; [ ] = another dose, or the depositor's remark. On the % scale 0 is the no-effect control and ±100 the full control effect.

SMILES	VACV Venus inh	HCMV antiviral	HCV inhibitor	FMDV antiviral	Vaccinia mCherry
Cc1cccc(CSc2nc3ccccc3c(=O)n2C)c1	.	-76*	22µM*	?	.
COc1cc(OC)c(OC)cc1/C=C/c1nc2ccccc2o1	5%	.	.	.	-15%
CC12CN(C(=O)c3ccc(Cl)cc3)C3(C#N)CC1CCC23C (stereo unspecified)	.	17	6%	4%	.
C[C@@H]1CNC(=O)c2c(C(=O)N3CCN(c4ccccc4)CC3)ncn21	.	-5	.	.	.
CCN(CC(=O)Nc1ccccc1OC)C(=O)c1ccc(NS(=O)(=O)c2ccc(C(C)=O)cc2)cc1	-6%	29	8%	158µM*	-8%
CC1CN(C(=O)N2CCC(C(=O)NCCCc3ccccc3)CC2)c2ccccc2O1 (stereo unspecified)	-14%	-2	.	-3%	-6%
CCn1c(CCNC(=O)c2cccs2)nnc1SCC(=O)Nc1cccc(Cl)c1	.	2	2%	-10%	.
Nc1ncnc2c1nc(Sc1ccc(Cl)cc1)n2[C@H]1OC2COP(=O)(O)O[C@H]2[C@@H]1O (stereo partly specified)	-13%	.	.	.	-3%
CCOC(=O)C(C)Oc1cccc2c(=O)n(CC(=O)NCc3ccccc3)ccc12 (stereo unspecified)	-24%	-89*	-28%	-24%	-14%
CC1=C(C(=O)O)N2C(=O)C(NC(=O)C(N)c3ccc(O)cc3)C2SC1 (stereo unspecified)	-6%	.	.	-15%	-15%
Cc1cc(Nc2ccccc2C)n2nc(Cc3ccc(Cl)cc3)nc2n1	3%	-29	.	-20%	-2%
COCCNC(=S)N/N=C1\CC(C)CC(C)(C)C1 (stereo unspecified)	11%	-76*	9%	-16%	-18%
CCOC(=O)/C(C#N)=C/c1cc(C)n(-c2ccc(C)cc2)c1C	-25%	68	8.9µM*	-8%	-11%[1.46 µM]
OCCN1CCN(c2ncnc3sc4c(c23)CCCC4)CC1	.	-1	8%	-8%	.
CCN1CCN(c2ccc(Nc3ccnc4ccccc34)cc2)CC1	.	?	11µM*	0%	.
COc1ccc(N2CCN(CCCNC(=O)c3cnn(-c4ccc(C)cc4)c3-n3cccc3)CC2)cc1	-22%	?	.	?	-16%
COc1ccc(-n2c(SCC(=O)Nc3cccc(C)c3C)nc3c([nH]c4ccccc43)c2=O)cc1	-27%	102	.	-15%	?
Cc1ccc(N=C2NC(=O)/C(=C/c3cccnc3)S2)c(C)c1	-22%	-80*	21%	?	-3%
COC(=O)[C@]12C[C@H](CC(=O)NCc3cccc4ccccc34)C(=O)N(CCc3ccc(OC)c(OC)c3)C1=C[C@H](C(C)(C)C)O[C@@H]2C	.	-11	.	.	.
CN(Cc1ccccc1)C(=O)c1ccc(NC(=O)Cc2cccc(NC(=O)C3CCCN(C(=O)CCc4ccccc4)C3)c2)cc1 (stereo unspecified)	?	-68*	?	?	-14%
CCOc1ccc(C(=O)Nc2ccc(-c3nc4cc(C)ccc4o3)cc2)cc1	-9%	-3	.	21%	-15%
Cn1c(=O)c(CCc2ccccc2)nc2cnc(OCc3ccccc3)nc21	.	.	.	18%	.
COc1ccc(-c2csc(NC(C)c3nc4cc(C(F)(F)F)ccc4n3CCOCCO)n2)cc1 (stereo unspecified)	?	-36	8.9µM*	?	?
Cc1ccc(S(=O)(=O)NCCC(=O)N2CCN(c3cccc(Cl)c3)CC2)cc1C	-24%	2	.	?	-14%
CN(C(=O)c1ccc(Oc2ccc([N+](=O)[O-])cc2)cc1)C1CCCCC1	.	-28	13µM*	?	.
SMILES	VACV Venus inh	HCMV antiviral	HCV inhibitor	FMDV antiviral	Vaccinia mCherry
CCOC(=O)CC(NC(=O)CCc1c(C)nc2cc(-c3ccccc3)nn2c1C)c1ccc(C)cc1 (stereo unspecified)	-23%	?	.	-13%	i
CC(C)c1nn2c(=O)cc(COC(=O)c3cccc(NC(=O)CCc4ccccc4)c3)nc2s1	-6%	-6	.	36%	-9%
COc1ccc(/C=C/C(=O)NC(=S)NCCc2ccc(OC)c(OC)c2)cc1	?	-62*	?	?	?
C/C(=N\NC(=S)Nc1ccc(C)c(C)c1)c1ccc(N2CCOCC2)cc1	.	-61*	?	-13%	.
Cc1c(C(=O)N2CCN(c3ccc([N+](=O)[O-])cc3)CC2)sc2ncn(CC(=O)N3CCOCC3)c(=O)c12	-9%	-80*	-26%	-16%	-22%
CCOC(=O)c1c(C)[nH]c(C(=O)OCC(=O)N2c3ccccc3CC2C)c1C (stereo unspecified)	-28%	-30	10µM*	?	?
